Results taken from PubChem BioAssay AID1159580 (chemical genetic matrix, 2015).
Values joined by “and” are separate entries in the source; they are usually repeats but may differ in a detail not shown here. Equal values may be shown once. Among all 5,500 compounds or so, about 2,000 (36%) were called active. About 18% were inconclusive and are not listed. Rule as the data show it: active = normalized growth mostly below about 0.91 (no sharp cut-off); inconclusive = no clear call, values can overlap the other calls; inactive = mostly above about 0.92. This is one part of the list.

Assay: chemical genetic growth profiling, strain panel (AID 1159580);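 also: tested at 20 µM; growth read once vehicle control cultures reached saturation at 30 °C; 1 = growth at the plate median or of vehicle wells; lower values mean less growth of the strain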
Conditions: growth OD
[1] = S. cerevisiae deletion strains, locus YAL013W, strain DEP1, hits give low values
[2] = S. cerevisiae deletion strains, locus YBR229C, strain ROT2, hits give low values
[3] = S. cerevisiae deletion strains, locus YDL101C, strain DUN1, hits give low values
[4] = S. cerevisiae deletion strains, locus YDL134C, strain PPH21, hits give low values
[5] = S. cerevisiae deletion strains, locus YDR150W, strain NUM1, hits give low values
[6] = S. cerevisiae deletion strains, locus YEL061C, strain CIN8, hits give low values
[7] = S. cerevisiae deletion strains, locus YGR078C, strain PAC10, hits give low values
[8] = S. cerevisiae deletion strains, locus YGR229C, strain SMI1, hits give low values
[9] = S. cerevisiae deletion strains, locus YHR030C, strain SLT2, hits give low values
[10] = S. cerevisiae deletion strains, locus YHR087W, strain rtc3, hits give low values
[11] = S. cerevisiae deletion strains, locus YJR043C, strain POL32, hits give low values
[12] = S. cerevisiae deletion strains, locus YJR075W, strain HOC1, hits give low values
[13] = S. cerevisiae deletion strains, locus YKL190W, strain CNB1, hits give low values
[14] = S. cerevisiae deletion strains, locus YLR039C, strain RIC1, hits give low values
[15] = S. cerevisiae deletion strains, locus YLR058C, strain SHM2 (second series), hits give low values
[16] = S. cerevisiae deletion strains, locus YLR085C, strain ARP6, hits give low values
[17] = S. cerevisiae deletion strains, locus YLR262C, strain YPT6, hits give low values
[18] = S. cerevisiae deletion strains, locus YML094W, strain GIM5, hits give low values
[19] = S. cerevisiae deletion strains, locus YMR219W, strain ESC1, hits give low values
[20] = S. cerevisiae deletion strains, locus YMR263W, strain SAP30, hits give low values
[21] = S. cerevisiae deletion strains, locus YMR307W, strain GAS1, hits give low values
[22] = S. cerevisiae deletion strains, locus YNL153C, strain GIM3, hits give low values
[23] = S. cerevisiae deletion strains, locus YNL298W, strain CLA4 (second series), hits give low values
[24] = S. cerevisiae deletion strains, locus YNL322C, strain KRE1, hits give low values
[25] = S. cerevisiae deletion strains, locus YNR030W, strain Alg12, hits give low values
[26] = S. cerevisiae deletion strains, locus YOL006C, strain TOP1, hits give low values
[27] = S. cerevisiae deletion strains, locus YPL055C, strain LGE1, hits give low values
[28] = S. cerevisiae deletion strains, locus YPL241C, strain CIN2, hits give low values
[29] = S. cerevisiae deletion strains, locus YPR135W, strain CTF4, hits give low values
[30] = S. cerevisiae strains, strain wild type, hits give low values

Measured: normalized growth

O=C(NNC(=S)Nc1cccc(Cl)c1)C1CC1
active: [6] 0.857 | [9] 0.489 | [13] 0.913 | [14] 0.749 | [16] 0.673 | [18] 0.796 | [23] 0.782 | [25] 0.859 | [26] 0.384 | [27] 0.735 | [28] 0.784
inactive: [1] 0.987 | [2] 0.951 | [3] 0.963 | [4] 0.99 | [5] 0.917 | [7] 0.956 | [8] 1 | [10] 0.986 | S. cerevisiae deletion strains, locus YJL187C, strain SWE1, hits give low values 0.967 | [11] 0.942 | [12] 0.986 | [15] 0.998 | [17] 0.949 | [19] 0.988 | [20] 0.975 | [21] 0.684 | [22] 0.965 | [24] 1.05 | [29] 0.69 | [30] 0.953

O=C(NNC(=S)Nc1cccc(Cl)c1)c1ccncc1
inactive: [1] 0.977 | [2] 0.996 | [3] 0.983 | [4] 0.995 | [5] 0.95 | [6] 1 | [7] 0.983 | [8] 0.997 | [9] 1 | [10] 1 | [11] 0.98 | [12] 1.01 | [13] 1.01 | [14] 1.04 | [15] 0.981 | [16] 0.989 | [17] 0.99 | [18] 1.01 | [19] 0.991 | [20] 0.994 | [21] 1.02 | S. cerevisiae deletion strains, locus YNL128W, strain TEP1, hits give low values 0.995 | [22] 0.986 | [23] 0.965 | [24] 0.991 | [25] 0.951 | [27] 0.914 | [28] 0.992 | [29] 0.938

C[C@@H]1O[C@@H](O[C@H]2[C@H](Oc3cc(O)c4c(=O)cc(-c5ccc(O)cc5)oc4c3)O[C@H](CO)[C@@H](O)[C@@H]2O)[C@H](O)[C@H](O)[C@H]1O
inactive: [1] 0.994 | S. cerevisiae deletion strains, locus YBR021W, strain FUR4, hits give low values 1 | [2] 1 | S. cerevisiae deletion strains, locus YCL029C, strain bik1, hits give low values 0.977 | S. cerevisiae deletion strains, locus YDL035C, strain GPR1, hits give low values 1 | S. cerevisiae deletion strains, locus YDL074C, strain BRE1, hits give low values 0.933 | [3] 0.998 | [4] 1.07 | S. cerevisiae deletion strains, locus YDL185W, strain tfp1, hits give low values 0.95 | S. cerevisiae deletion strains, locus YDL192W, strain arf1, hits give low values 0.998 | S. cerevisiae deletion strains, locus YDR101C, strain arx1, hits give low values 0.937 | S. cerevisiae deletion strains, locus YDR162C, strain NBP2, hits give low values 1.01 | S. cerevisiae deletion strains, locus YDR318W, strain mcm21, hits give low values 1 | S. cerevisiae deletion strains, locus YDR388W, hits give low values 0.996 | S. cerevisiae deletion strains, locus YDR502C, strain sam2, hits give low values 0.99 | [6] 1 | S. cerevisiae deletion strains, locus YER110C, hits give low values 0.982 | S. cerevisiae deletion strains, locus YER155C, strain BEM2, hits give low values 0.991 | S. cerevisiae deletion strains, locus YER167W, strain BCK2, hits give low values 0.994 | S. cerevisiae deletion strains, locus YGL078C, strain dbp3, hits give low values 0.981 | S. cerevisiae deletion strains, locus YGL086W, strain mad1, hits give low values 0.954 | S. cerevisiae deletion strains, locus YGL248W, strain PDE1, hits give low values 1.02 | S. cerevisiae deletion strains, locus YGR135W, strain pre9, hits give low values 1.02 | S. cerevisiae deletion strains, locus YGR252W, strain gcn5, hits give low values 1.11 | [9] 0.989 and 1.02 | S. cerevisiae deletion strains, locus YHR079C, strain IRE1 (second series), hits give low values 0.976 | S. cerevisiae deletion strains, locus YHR079C, strain IRE1, hits give low values 1.03 | S. cerevisiae deletion strains, locus YHR094C, strain hxt1, hits give low values 0.99 | S. cerevisiae deletion strains, locus YHR129C, strain ARP1, hits give low values 1.02 | S. cerevisiae deletion strains, locus YHR200W, strain rpn10, hits give low values 0.988 | S. cerevisiae deletion strains, locus YIL066C, strain RNR3, hits give low values 0.994 | S. cerevisiae deletion strains, locus YIL073C, strain SPO22, hits give low values 0.981 | S. cerevisiae deletion strains, locus YIL125W, strain kgd1, hits give low values 0.972 | S. cerevisiae deletion strains, locus YIR030C, strain dcg1, hits give low values 0.983 | S. cerevisiae deletion strains, locus YJL095W, strain BCK1, hits give low values 1.03 and 0.992 | S. cerevisiae deletion strains, locus YJL134W, strain LCB3, hits give low values 0.992 | S. cerevisiae deletion strains, locus YJL168C, strain set2, hits give low values 1 | S. cerevisiae deletion strains, locus YJL187C, strain SWE1 (second series), hits give low values 0.995 | [11] 0.993 | S. cerevisiae deletion strains, locus YJR066W, strain TOR1, hits give low values 0.981 | S. cerevisiae deletion strains, locus YKL009W, strain mrt4, hits give low values 0.955 | S. cerevisiae deletion strains, locus YKL068W, hits give low values 0.987 | S. cerevisiae deletion strains, locus YKL085W, strain MDH1 (second series), hits give low values 0.981 | S. cerevisiae deletion strains, locus YKL085W, strain MDH1, hits give low values 0.981 | S. cerevisiae deletion strains, locus YKR001C, strain vps1, hits give low values 0.982 | [14] 0.963 | S. cerevisiae deletion strains, locus YLR058C, strain SHM2, hits give low values 0.998 | S. cerevisiae deletion strains, locus YLR102C, strain apc9, hits give low values 0.987 | S. cerevisiae deletion strains, locus YLR113W, strain HOG1, hits give low values 0.967 | [17] 0.95 | S. cerevisiae deletion strains, locus YLR268W, strain sec22, hits give low values 0.951 | S. cerevisiae deletion strains, locus YLR330W, strain CHS5, hits give low values 0.979 | S. cerevisiae deletion strains, locus YLR342W, strain FKS1 (second series), hits give low values 1.01 | S. cerevisiae deletion strains, locus YLR371W, strain rom2, hits give low values 0.98 | S. cerevisiae deletion strains, locus YLR418C, strain cdc73, hits give low values 1.01 | S. cerevisiae deletion strains, locus YML016C, strain PPZ1, hits give low values 0.995 | S. cerevisiae deletion strains, locus YML032C, strain rad52, hits give low values 1.04 | S. cerevisiae deletion strains, locus YML124C, strain tub3, hits give low values 0.978 | S. cerevisiae deletion strains, locus YMR078C, strain ctf18, hits give low values 0.975 | S. cerevisiae deletion strains, locus YMR223W, strain ubp8, hits give low values 1 | [20] 0.985 | [21] 1.05 | S. cerevisiae deletion strains, locus YNL067W, strain RPL9B, hits give low values 0.999 | S. cerevisiae deletion strains, locus YNL183C, strain NPR1, hits give low values 0.963 | S. cerevisiae deletion strains, locus YNL233W, strain BNI4, hits give low values 0.988 | S. cerevisiae deletion strains, locus YNL250W, strain rad50, hits give low values 0.955 | S. cerevisiae deletion strains, locus YNL271C, strain bni1, hits give low values 0.981 | S. cerevisiae deletion strains, locus YNL298W, strain CLA4, hits give low values 0.991 | S. cerevisiae deletion strains, locus YNL307C, strain MCK1, hits give low values 0.971 | S. cerevisiae deletion strains, locus YNR052C, strain pop2, hits give low values 1.01 | [26] 0.99 | S. cerevisiae deletion strains, locus YOL012C, strain htz1 0.768 | S. cerevisiae deletion strains, locus YOL147C, strain pex11, hits give low values 0.992 | S. cerevisiae deletion strains, locus YOR061W, strain CKA2, hits give low values 0.997 | S. cerevisiae deletion strains, locus YOR069W, strain VPS5, hits give low values 0.994 | S. cerevisiae deletion strains, locus YOR136W, strain idh2, hits give low values 0.965 | S. cerevisiae deletion strains, locus YOR144C, strain elg1, hits give low values 0.996 | S. cerevisiae deletion strains, locus YOR184W, strain ser1, hits give low values 0.993 | S. cerevisiae deletion strains, locus YOR231W, strain MKK1, hits give low values 0.989 | S. cerevisiae deletion strains, locus YOR316C, strain cot1, hits give low values 0.981 | S. cerevisiae deletion strains, locus YPL256C, strain CLN2, hits give low values 1 | S. cerevisiae deletion strains, locus YPR119W, strain clb2, hits give low values 0.978 | S. cerevisiae deletion strains, locus YPR141C, strain kar3, hits give low values 0.986 | S. cerevisiae deletion strains, locus YPR163C, strain tif3, hits give low values 0.992 | S. cerevisiae deletion strains, locus YPR167C, strain met16, hits give low values 0.981 | S. cerevisiae deletion strains, strain wtn01, hits give low values 0.948 | [30] 0.998
